{"source": "PubChem BioAssay (NCATS)", "key": {"[1]": {"system": "Zika virus NS2B-NS3 protease (unlinked complex)", "assay": "Primary screen GU Rhodamine qHTS for Zika virus inhibitors: Unlinked NS2B-NS3 protease assay (AID 1347159); also: nearly all actives have a fitted effect of over 60% in size", "in_short": "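Compounds, tested up to 114 microM, were incubated for 15 minutes with 25 nM unlinked NS2B-NS3 protease at pH 8.0. Cleavage of 1.5 microM Rhodamine110 substrate was then followed by fluorescence for 15 minutes.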"}, "[2]": {"system": "Zika virus NS2B-NS3 protease (linked construct)", "assay": "Primary screen NINDS Rhodamine qHTS for Zika virus inhibitors (AID 1347160); also: nearly all actives have a fitted effect of over 55% in size", "in_short": "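Percent inhibition, normalized to uninhibited and enzyme-free controls, is fitted to a 4-parameter Hill equation. Fluorescence change comes from a 15-min cleavage of 1.5 microM bis-peptide Rhodamine110 substrate by 25 nM linked NS2B-NS3 at room temperature.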"}}, "note": "Inconclusive results are not listed. Where a call stands in place of a potency, no number is given. Active and inactive are the calls of the source. Calls follow the shape of the dose curve; as a rule, active = well fitted inhibition curve with a large enough effect; inconclusive = small, poorly fitted or top-dose-only effect; inactive = no such curve, though single readings can be large or run the other way. Potency is read from the fitted curve at half-maximal effect."}
{"smiles": "CC(C)(O)c1ccn2c(-c3ccc(F)c(-c4ccc(F)cc4C#N)c3)cnc2c1F", "values": [{"measurement": "Potency", "setting": "[1]", "value": "inactive"}, {"measurement": "Potency", "setting": "[2]", "value": "inactive"}]}
{"smiles": "Cc1[nH]c(/C=C2\\C(=O)Nc3cc(-c4ccccc4)ccc32)c(C)c1CCC(=O)O", "values": [{"measurement": "Potency", "setting": "[1]", "value": "1780 nM (active)"}, {"measurement": "Potency", "setting": "[2]", "value": "2240 nM (active)"}]}
{"smiles": "NC(N)=NC(=O)c1cnn(-c2cccc3ncccc23)c1C1CC1", "values": [{"measurement": "Potency", "setting": "[1]", "value": "inactive"}, {"measurement": "Potency", "setting": "[2]", "value": "inactive"}]}
{"smiles": "O=C(NCc1ccc(OC(F)(F)F)cc1)C1c2c(F)cccc2C(=O)N1CCc1ccccn1", "note": "(stereo unspecified)", "values": [{"measurement": "Potency", "setting": "[1]", "value": "inactive"}, {"measurement": "Potency", "setting": "[2]", "value": "inactive"}]}
{"smiles": "C=CC(=O)Nc1ccc(CN2C(=O)N(c3cc(OC)cc(OC)c3)Cc3cnc(Nc4ccc(N5CCN(C)CC5)cc4)nc32)cc1", "values": [{"measurement": "Potency", "setting": "[1]", "value": "inactive"}, {"measurement": "Potency", "setting": "[2]", "value": "inactive"}]}
{"smiles": "CCNC(=O)N1CCCN(c2ccc(C(=O)NCCc3ccc(Cl)cc3Cl)cc2NC(=O)c2cccc(Cl)c2)CC1", "values": [{"measurement": "Potency", "setting": "[1]", "value": "inactive"}, {"measurement": "Potency", "setting": "[2]", "value": "inactive"}]}
{"smiles": "O=C(Nc1cccnn1)N1CCN(c2nccc(-c3ccc(F)c(F)c3)n2)CC1", "values": [{"measurement": "Potency", "setting": "[1]", "value": "inactive"}, {"measurement": "Potency", "setting": "[2]", "value": "inactive"}]}
{"smiles": "CCNC1(C(N)=O)CCN(c2ncnc3c2nc(-c2ccccc2Cl)n3-c2ccc(Cl)cc2)CC1", "values": [{"measurement": "Potency", "setting": "[1]", "value": "inactive"}, {"measurement": "Potency", "setting": "[2]", "value": "inactive"}]}
{"smiles": "CC(=O)N1CCN(CCOc2ccc(C3CCN(C4=Nn5c(nnc5C(F)(F)F)CC4)CC3)cc2)CC1", "values": [{"measurement": "Potency", "setting": "[1]", "value": "inactive"}, {"measurement": "Potency", "setting": "[2]", "value": "inactive"}]}
{"smiles": "O=C(NCCCN1CCOCC1)c1cnn2c(-c3ccccc3)cc(-c3ccccc3)nc12", "values": [{"measurement": "Potency", "setting": "[1]", "value": "inactive"}, {"measurement": "Potency", "setting": "[2]", "value": "inactive"}]}
{"smiles": "CCN1CCN(Cc2ccc(NC(=O)c3ccc(C)c(Oc4ccnc5[nH]ccc45)c3)cc2C(F)(F)F)CC1", "values": [{"measurement": "Potency", "setting": "[1]", "value": "inactive"}, {"measurement": "Potency", "setting": "[2]", "value": "inactive"}]}
{"smiles": "CCCCC1CCN(CCCN2C(=O)CCc3ccccc32)CC1", "values": [{"measurement": "Potency", "setting": "[1]", "value": "inactive"}, {"measurement": "Potency", "setting": "[2]", "value": "inactive"}]}
{"smiles": "C=C(C)C(=O)O[C@H]1[C@H]2C(=C)C(=O)O[C@@H]2C[C@@H](C)[C@@H]2O[C@@H]2C(=O)[C@](C)(O)[C@@H]1OC(=O)C(=C)C", "values": [{"measurement": "Potency", "setting": "[1]", "value": "inactive"}, {"measurement": "Potency", "setting": "[2]", "value": "inactive"}]}
